# Source: PubChem (several laboratories)
# Mdm2-MdmX inh: human Mdm2/MdmX binding inhibition; inhibition, % at 8 µM; SaOS-2 split-luciferase Mdm2/MdmX complementation, luminescence; 330,000 compounds, 3% hits; O15151+Q00987;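 active = inhibition of at least 50% at 8 µM in the primary screen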
# Gli-Sufu antag: antagonists of Gli-Sufu signaling | Sufu-KO-LIGHT fibroblasts, Gli luciferase reporter luminescence | inhibition, % at 5 µM | 340,000 compounds, 0.74% hits | AID 588413;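 active = inhibition above about 55%, limit read from the data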;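 also: 0% = DMSO-treated cells and 100% = wells with medium but no cells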
# Shn3 inh set2: reduces Shn3 3'UTR luciferase signal in osteoblasts. Clone20 osteoblast Shn3 3'UTR firefly luciferase, 24 h. inhibition, % at 12.5 µM. 360,000 compounds, 0.52% hits;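 active = mean inhibition of at least 75% with every replicate also reaching 75%; inconclusive = mean inhibition at least 75% but some replicate below; inactive = mean inhibition below 75%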;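 also: 0% = median of neutral control wells and 100% = pilot-screen positive control compound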
# 697 NFkB inh: inhibitors of the PMA/ionomycin-induced NF-kB reporter in 697 B cells; 697 B-cell NF-kB luciferase reporter, 16 h; inhibition, % at 4 µM; 330,000 compounds, 0.33% hits; AID 435022; in the data active = inhibition above about 35%
# Jurkat NFkB inh: inhibitors of the PMA/ionomycin-induced NF-kB reporter in Jurkat cells. AID 435003. inhibition, % at 4 µM. PMA/ionomycin-induced NF-kB luciferase reporter, luminescence. 330,000 compounds, 0.53% hits; in the data active = inhibition above about 50%
# Mdm2-MdmX conf: confirmation of human Mdm2/MdmX interaction inhibitors; shares compounds with Mdm2-MdmX inh; Mdm2-MdmX binding, luminescent assay; inhibition, % at 8 µM; 10,000 compounds, 55% hits; in the data active = inhibition above about 40%
# FLuc counter: counter-screen for Mdm2/MdmX inhibitors: full-length luciferase; shares compounds with Mdm2-MdmX inh; SaOS-2 full-length luciferase counterscreen, luminescence; inhibition, % at 8 µM; 6,200 compounds, 77% hits; AID 504607;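 active = mean inhibition at 8 µM reaching about 37%, which flags the compound as non-specific, limit read from the data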;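 also: p53-null SaOS-2 cells with luciferase driven by a doxycycline-inducible promoter; compound on cells about two nights before reading with doxycycline added after day one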
# Starred values were filed as active, the others as inactive; ? = inconclusive; / = not tested or not shown. Most compounds without a hit are left out; they make up all but 3.8% or so of the library.
SMILES,Mdm2-MdmX inh,Gli-Sufu antag,Shn3 inh set2,697 NFkB inh,Jurkat NFkB inh,Mdm2-MdmX conf,FLuc counter
O=C(Nc1nnc(-c2ccccc2Cl)s1)c1ccccc1F,86*,-46,-57,-14,-8,-8,/
COc1cc2c(cc1OC)C(C)N(C(=O)Nc1ccc(F)cc1)CC2 (centres undefined),28,0,-1,-30,16,/,/
Cc1ccccc1CNC(=O)C(C)Sc1ccccc1 (centres undefined),/,/,-22,/,/,/,/
CCc1cc2cc(OC)ccc2nc1SCC(=O)NNC(=O)c1ccco1,3,-9,10,2,-5,/,/
O=C(CCC(=O)Nc1ccc(Br)cc1)N/N=C/c1ccccc1O,67*,0,67,-15,22,68*,48*
CC(C)(C)c1ccc(-c2nnc3sc(-c4ccccn4)nn23)cc1,66*,18,-6,-61,-44,65*,30
O=C(OCC(=O)N1CCN(C(=O)c2ccco2)CC1)c1cc(-c2ccc(Cl)c(Cl)c2Cl)nc2ccccc12,57*,-5,-7,-22,2,8,/
Cc1c(C(=O)Nc2ccncc2)sc2nc(-c3ccc(F)cc3)cn12,67*,20,28,-30,0,9,/
CC(=O)Nc1c2c3c(cccc3n(C)c1=O)C(=O)c1ccccc1-2,16,-12,-8,13,6,/,/
O=C(NCCCN1CCOCC1)c1cc(-c2ccc(Cl)c(Cl)c2)on1,-8,-5,9,7,3,/,/
O=C1c2ccccc2S(=O)(=O)c2cc(C(=O)N3CCC(N4CCCC4)CC3)ccc21,-39,3,-6,-7,-3,/,/
C[C@@H]1CN([C@@H](C)CO)C(=O)c2cc(Br)cnc2O[C@H]1CN(C)C(=O)Nc1ccc2c(c1)OCO2,/,/,1,/,/,/,/
O=C(C1CCCN1S(=O)(=O)c1cccc2nsnc12)N1CCN(c2ccccc2)CC1 (centres undefined),22,2,26,4,2,/,/
CCOC(=O)c1oc2ccccc2c1COC(=O)C(C)NC(=O)c1ccco1 (centres undefined),2,-3,-21,-6,-9,/,/
CNc1nc(SC)nc2ccccc12,5,-6,0,11,8,/,/
C#CCOCCOCCOCCNc1nc(N2CCN(C(=O)CCCCCCCCCCNC(=O)Cn3cc(C[C@@H](C)O)nn3)CC2)nc(N2CCN(C(=O)CCCCCCCCCCNC(=O)[C@H](CCCCN)n3cc(C[C@@H](C)CC)nn3)CC2)n1,93*,12,84,-17,28,55*,55*
O=C(N/N=C1/CCCc2ccccc21)C(c1ccccc1)c1ccccc1,58*,14,-7,-7,-8,3,/
CC(C)=CCC/C(C)=C/CNC(=O)C[C@H]1C[C@H](C(=O)N(C(C)C)C(C)C)[C@@]2(C)c3[nH]c4ccc(Cl)cc4c3CCN2C1=O,51*,0,30,4,/,1,/
Cc1ccc(SCCC(=O)N/N=C/c2ccccc2O)cc1,52*,-28,19,-53,2,44*,47*
CCCCCCC[C@@H](C/C=C/CCC(=O)N(C)C/C(=C/Cl)C/C(=C\C(=O)N1CC(OC)=CC1=O)OC)OC,60*,37,82,-87,7,-20,/
COc1cccc(CN(C)C(=O)COc2cccc3c2OC(C)(C)C3)c1OC,/,3,3,/,/,/,/
CN(C)C(=O)CCc1ccc2c3c([nH]c2c1)[C@]1(CCC2CCCC2)[C@@H](C(=O)N2CCOCC2)C[C@H](CC(=O)NCc2cccc(C(F)(F)F)c2)C(=O)N1CC3,61*,3,40,25,/,53*,59*
CC(Oc1ccc2c(c1)oc(=O)c1ccccc12)C(=O)NC(Cc1c[nH]c2ccc(O)cc12)C(=O)O (centres undefined),7,4,15,12,1,/,/
CCOc1ccc(C(C(=O)NCC2CCCO2)N(Cc2cccs2)C(=O)c2snc(C(N)=O)c2N)cc1 (centres undefined),50*,8,20,30,22,51*,78*
COc1cc(NC(=O)c2cc3ccccc3cc2O)c(OC)cc1Cl,100*,26,43,2,5,91*,42*
SMILES,Mdm2-MdmX inh,Gli-Sufu antag,Shn3 inh set2,697 NFkB inh,Jurkat NFkB inh,Mdm2-MdmX conf,FLuc counter
CN(C)Cc1c(O)ccc2c1O/C(=C\C=C\c1ccccc1)C2=O,101*,-8,45,-20,6,72*,21
CCc1nn(CCCC(=O)N2CCN(c3cccc(C)c3C)CC2)c(=O)c2cc3occc3n12,93*,15,21,-16,20,61*,78*
CCn1cc(C(=O)NC(C)C23CC4CC(CC(C4)C2)C3)cn1 (centres undefined),16,6,-19,9,6,/,/
Cc1ccc(NC(=O)Nc2nnc(Cc3ccc([N+](=O)[O-])cc3)s2)cc1C,57*,-26,17,17,2,36,39*
OCCN1CCN(c2ncnc3c2c(-c2ccccc2)cn3-c2ccc(Br)cc2)CC1,55*,5,9,16,14,24,/
CCOC(=O)c1c(C)oc2c1c(C(c1cccnc1)N1CCOCC1)c(O)c1ccccc12 (centres undefined),76*,-2,-87,-52,-70,-232,/
COc1cc2c3nnc(-c4ccc(F)cc4)c-3cn(Cc3ccc(F)cc3)c2cc1OC,100*,8,-13,-12,25,20,/
COc1cc(C2C(C(=O)c3cc4ccccc4o3)=C(O)C(=O)N2CCN2CCOCC2)ccc1OCCC(C)C (centres undefined),18,0,16,-19,-12,/,/
COC(=O)[C@H]1[C@H]2C[C@@H]3c4[nH]c5cc(OC)ccc5c4CCN3C[C@H]2C[C@@H](OC(=O)/C=C/c2cc(OC)c(OC)c(OC)c2)[C@@H]1OC,64*,-3,2,19,6,37,70*
CCc1ccc(N(CC(=O)NCc2ccc(OC)cc2)C(=O)CCC(=O)Nc2ccccn2)cc1,21,8,6,-3,7,/,/
CCc1ccc(/C=N/NC(=O)c2cc(-c3cccc([N+](=O)[O-])c3)n[nH]2)cc1,62*,-7,-11,-9,23,62*,70*
CCOc1cc(N2CCOCC2)c(OCC)cc1NC(=O)c1nn(CC)c(=O)c2ccccc12,86*,41,13,15,16,49*,87*
C#CCOCCOCCOCCNc1nc(N2CCN(C(=O)CCCCCCCCCCNC(=O)[C@H](CCCCN)n3cc(C)nn3)CC2)nc(N2CCN(C(=O)CCCCCCCCCCNC(=O)[C@@H]([C@H](C)CC)n3cc(CCCCCN)nn3)CC2)n1,100*,/,77,-25,9,100*,21
COc1ccc(OC)c(Nc2ncnc3ccccc23)c1,8,-6,-7,-41,-7,/,/
Cc1ccc2[nH]c(O)c(N=Nc3nc4ccccc4s3)c2c1,68*,-5,35,-13,-15,55*,47*
